This is an account of results in PubChem BioAssay AID624094 (National Center for Advancing Translational Sciences (NCATS), 2012).

Results filed as inconclusive are left out. Active and inactive are the calls of the source. The call rests on the fitted dose curve; in most records, active means well fitted inhibition curve with a large enough effect; inconclusive means small, poorly fitted or top-dose-only effect; inactive means flat fitted curve, though single readings scatter.

Sequence of Dual specificity protein kinase CLK4 (Homo sapiens) (Q9HAZ1 whole entry, looked up): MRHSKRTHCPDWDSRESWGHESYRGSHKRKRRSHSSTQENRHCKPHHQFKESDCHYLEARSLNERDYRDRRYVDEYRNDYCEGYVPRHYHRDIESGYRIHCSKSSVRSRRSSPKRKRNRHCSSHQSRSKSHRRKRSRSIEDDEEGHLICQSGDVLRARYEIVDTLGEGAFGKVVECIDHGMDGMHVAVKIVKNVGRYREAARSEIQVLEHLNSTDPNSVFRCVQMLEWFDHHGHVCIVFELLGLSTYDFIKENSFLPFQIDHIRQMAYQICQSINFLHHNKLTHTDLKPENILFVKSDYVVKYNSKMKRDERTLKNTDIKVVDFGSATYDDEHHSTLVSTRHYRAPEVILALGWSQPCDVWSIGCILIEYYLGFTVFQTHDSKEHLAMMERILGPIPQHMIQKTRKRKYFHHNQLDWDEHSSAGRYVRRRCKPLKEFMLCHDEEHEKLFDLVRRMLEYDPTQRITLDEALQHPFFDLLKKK

For this test, the target named is Dual specificity protein kinase CLK4 (Homo sapiens) (UniProt Q9HAZ1). The test can be described thus: Confirmation Assay for Inhibitors of Clk4 (Kinase-Glo Assay): KU probe. The following applies: recombinant Clk4, Kinase-Glo ATP luminescence; series mostly up to 76.9 µM; activity, negative = inhibition: at the top concentration. The gist of the method:
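RS repeat peptide (100 uM) and ATP (1 uM) phosphorylated by 25 nM Clk4 (final) in Tris pH 7.5 with MgCl2, EGTA, DTT and Triton X-100. After 4.5 h at room temperature, remaining ATP read as Kinase-Glo luminescence.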
(In general: In Kinase-Glo more light means more ATP remaining.)
On to `COc1cccc(Nc2ncc3ncc(=O)n(CCc4ccccc4)c3n2)c1`, for which the Potency was 92.3 nM (active).

As to `Cc1ccc(CNc2ccnc(-c3cccc(C#N)c3)n2)cc1`, the Potency was 23200 nM (active).

For the compound `c1cncc(CNc2nccc(-c3ccc4cn[nH]c4c3)n2)c1`, the Potency is 41.2 nM (active).

As to `Clc1ccc(CNc2cc(-c3ccc4c(c3)OCO4)ncn2)cc1Cl`, the Potency was 4630 nM (active).

Consider `CN(C)c1ccc(-c2nccc(NCc3cccs3)n2)cc1`, for which the Potency was 9230 nM (active).

Take `Clc1ccc(CNc2ncncc2-c2ccc3c(c2)OCO3)cc1Cl`: the Potency is 582 nM (active).

Take `Clc1ccc(CNc2cc(-c3ccc4c(c3)OCO4)ncn2)cc1`: the Potency was 2320 nM (active).

For `c1cncc(CNc2nccc(-c3ccc4c(c3)OCO4)n2)c1`, the Potency was 23.2 nM (active).

Regarding `COc1cccc(-c2ccnc(NCc3ccc(Cl)cc3)n2)c1`, the Potency was 5820 nM (active).

On to `Clc1ccc(CNc2nccc(-c3ccc4c(c3)OCO4)n2)cc1`, for which the Potency was 51.9 nM (active).

With `CCCN(C)c1ncnc2ccc(-c3ccc4c(c3)OCO4)cc12`, the Potency is 58.2 nM (active).

As for `Cc1ccc(CNc2ccnc(-c3ccc(N(C)C)cc3)n2)cc1`, the “activity, negative = inhibition” value was 3.14% (inactive).

With `Nc1ncnc2c1c(I)cn2C1OC(CO)C(O)C1O` (centres undefined), the Potency is 11.6 nM (active).

Take `Cc1csc(CNc2ncnc3ccc(-c4ccc(C(=O)O)o4)cc23)n1`: the Potency was 292 nM (active).

As for `COc1ccc(CNc2ccnc(-c3c(C)noc3C)n2)cc1`, the “activity, negative = inhibition” value is -2.38% (inactive).

For the compound `Clc1ccc(CNc2nccc(-c3ccc4c(c3)OCCO4)n2)cc1Cl`, the Potency is 116 nM (active).

As for `CN(CC1CCCCC1)c1ncnc2ccc(-c3ccc4c(c3)OCO4)cc12`, the Potency is 184 nM (active).

Turning to `COc1cccc(-c2ncccn2)c1`, the Potency is 14600 nM (active).

As for `Fc1cncc(CNc2ccnc(-c3ccc4c(c3)OCO4)n2)c1`, the Potency was 8230 nM (active).

For `c1ccc(CNc2ccnc(-c3ccc4c(c3)OCO4)n2)cc1`, the Potency was 23200 nM (active).

Take `c1nc(NCC2CC2)c2cc(-c3ccc4c(c3)OCO4)ccc2n1`: the Potency is 32.8 nM (active).

Regarding `Cc1noc(C)c1-c1nccc(NCc2ccc(Cl)c(Cl)c2)n1`, the “activity, negative = inhibition” value is -4.48% (inactive).

For `Clc1cc(Cl)cc(CNc2ncncc2-c2ccc3c(c2)OCO3)c1`, the Potency was 130 nM (active).

As to `CCN(C)c1ncnc2ccc(-c3ccc4c(c3)OCO4)cc12`, the Potency was 36.8 nM (active).

`FC(F)(F)c1cccc(Nc2nccc(-c3ccc4c(c3)OCO4)n2)c1`: the Potency is 65.4 nM (active).

As for `COc1ccc(CNc2ccnc(-c3cccc(OC)c3)n2)cc1`, the Potency is 23200 nM (active).

For the compound `Clc1ccc(CNc2ccnc(-c3cccnc3)n2)cc1Cl`, the Potency was 13000 nM (active).

With `Clc1ccc(Nc2nccc(-c3ccc4c(c3)OCO4)n2)cc1`, the Potency is 368 nM (active).

Regarding `Cc1c(-c2ccnc(Nc3cc(Br)cc(C(F)(F)F)c3)n2)sc(=O)n1C`, the Potency was 51.9 nM (active).
